Compounds without any hit were thinned out: in the full panel of roughly 83,000, 20% have a hit.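 Interpretation: 100, growth as untreated; towards 0, rising growth inhibition; 0, no net growth; 0 to -100, cell death. Compounds scoring below 10 were considered active.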 Unmarked numbers belong to inactive results. Activity calls are given as the source filed them.

This assay concerns MDA-MB-468 breast. Description: NCI-60 one-dose screen, 48 h (100 = growth as untreated, 0 = no growth, -100 = all killed). The conditions noted are these: 10 µM unless noted.
For `O=C(CSc1nc2sc3c(c2c(=O)n1-c1ccccc1)CCCCC3)N/N=C/c1cccc([N+](=O)[O-])c1`, the growth is 19.2%.

As to `Oc1c(Cl)cc(Cl)c(Cl)c1Cc1c(O)c(Cl)cc(Cl)c1Cl`, the growth is 4.35% (active).

As to `CN(C)c1cccc2c(S(=O)(=O)Nc3cccc(-c4csc(NC(=O)CCCCCN5CCN(CCO)CC5)n4)c3)cccc12`, the growth was 79.3%.

Regarding `CCCCCCCCCCCCCCCCCC[n+]1ccc2c(C)c3c(c(C)c2c1)c1cc(O)ccc1n3CC`, the growth is -18.3% (active).

As for `CC1CN(CCO)CC(C)O1` (centres undefined), the growth was 108%.

Consider `O=C(COc1cccc(/C=C2\Cc3ccc(Cl)cc3C2=O)c1)Nc1nccs1`, for which the growth was 21.9%.

Turning to `C=CCc1cc(Cl)cc2c(OC(C)=O)c(C(C)=O)c(-c3ccccc3)nc12`, the growth is 116%.

For the compound `CN1CCN(c2ccc(Nc3nc(NCCCNS(=O)(=O)c4ccc(F)cc4)c4sccc4n3)cc2)CC1`, the growth is 25.9%.

Turning to `CN1CCN(c2nc(C3=C(c4c[nH]c5ccccc45)C(=O)NC3=O)c3ccccc3n2)CC1`, the growth was 131%.

On to `O=C(/C=C/C12c3ccccc3C(c3ccccc31)C1C(=O)NC(=O)C12)c1ccccn1` (centres undefined), for which the growth is -13.1% (active).

As to `COc1cccc(OC)c1OC(=O)c1ccccc1`, the growth was 105%.

As for `CC(C)(C)OC(=O)N1CCC(O)[C@@H](O[Si](c2ccccc2)(c2ccccc2)C(C)(C)C)[C@H]1/C=C/c1ccccc1` (some centres undefined), the growth is 15.2%.

`OC1(c2ccc(Cl)c(C(F)(F)F)c2)CCN(CCCC(c2ccc(F)cc2)c2ccc(F)cc2)CC1`: the growth is -86% (active).

`COc1cc(C2C(C#N)=C(N)Oc3cc(O)ccc32)cc(OC)c1OC` (centres undefined): the growth was -16% (active).

With `CC(=O)Nc1nc(C)c(C(=O)NNC=O)s1`, the growth is 116%.

Regarding `CC(C)(C)OC(=O)N1C(=O)c2c(c3c4ccccc4[nH]c3c3ccc4ccccc4c23)C1=O`, the growth is 75.6%.

With `C=CC1CN2CCC1CC2C(O)c1ccnc2ccc(OC)cc12` (centres undefined), the growth was 102%.

As for `c1ccc2c(c1)oc1cc3sccc3nc12`, the growth is 102%.

On to `O=c1[nH]ncc(Br)c1Br`, for which the growth is -15.7% (active).

For the compound `NS(=O)(=O)c1ccc(Nc2nc(N/N=C/C=C/c3ccccc3)nc(Nc3ccccc3)n2)cc1`, the growth is 15.6%.

As to `Cc1cc(NCC(=O)Nc2ccc(-c3nc4ccccc4s3)cc2)no1`, the growth is -46.7% (active).

With `NS(=O)(=O)c1ccc(Nc2nc(SCc3ccccc3)nc3ccccc23)cc1`, the growth is 65.4%.

In the case of `Cn1c([N+](=O)[O-])cnc1/C=C1\Oc2cc(Cl)ccc2C1=O`, the growth was 68.7%.

As to `O=C(Cc1nc2cc(Cl)c(Cl)cc2nc1CC(=O)c1cccnc1)c1cccnc1`, the growth was 33.8%.

The values above are taken from PubChem BioAssay (NCI).
